What was measured:
Experiment in all cases: log2 ratio of Biotin-Ahx-Ub-VS probe labelling (fragment/DMSO); higher = less target engagement (more negative = stronger competition), active = hit call of the paper (q ≤ 0.05, log2 ratio ≤ -1)
Settings in all cases: compound concentration: 200 uM; treatment time: 3 h
USP34 = USP34 (UniProt Q70CQ2)
Method in brief: (§1)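 Labelled DUBs from HEK293T lysate were NeutrAvidin-enriched, digested with LysC and trypsin, and run by diaPASEF LC-MS/MS. Before that, each 495 µg sample in Tris/CHAPS/IGEPAL buffer with protease inhibitors was treated in triplicate with fragment at 200 µM or vehicle for 3 h, then with Biotin-Ahx-Ub-VS at 0.5 µM final for 1 h. Values are average log2 ratios of fragment over vehicle by unpaired t-test, based on global-median-normalised Spectronaut label-free quantities from proteins with ≥2 unique peptides.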

USP36 = target: T1, USP36 (UniProt Q9P275)
T1 sequence (whole entry): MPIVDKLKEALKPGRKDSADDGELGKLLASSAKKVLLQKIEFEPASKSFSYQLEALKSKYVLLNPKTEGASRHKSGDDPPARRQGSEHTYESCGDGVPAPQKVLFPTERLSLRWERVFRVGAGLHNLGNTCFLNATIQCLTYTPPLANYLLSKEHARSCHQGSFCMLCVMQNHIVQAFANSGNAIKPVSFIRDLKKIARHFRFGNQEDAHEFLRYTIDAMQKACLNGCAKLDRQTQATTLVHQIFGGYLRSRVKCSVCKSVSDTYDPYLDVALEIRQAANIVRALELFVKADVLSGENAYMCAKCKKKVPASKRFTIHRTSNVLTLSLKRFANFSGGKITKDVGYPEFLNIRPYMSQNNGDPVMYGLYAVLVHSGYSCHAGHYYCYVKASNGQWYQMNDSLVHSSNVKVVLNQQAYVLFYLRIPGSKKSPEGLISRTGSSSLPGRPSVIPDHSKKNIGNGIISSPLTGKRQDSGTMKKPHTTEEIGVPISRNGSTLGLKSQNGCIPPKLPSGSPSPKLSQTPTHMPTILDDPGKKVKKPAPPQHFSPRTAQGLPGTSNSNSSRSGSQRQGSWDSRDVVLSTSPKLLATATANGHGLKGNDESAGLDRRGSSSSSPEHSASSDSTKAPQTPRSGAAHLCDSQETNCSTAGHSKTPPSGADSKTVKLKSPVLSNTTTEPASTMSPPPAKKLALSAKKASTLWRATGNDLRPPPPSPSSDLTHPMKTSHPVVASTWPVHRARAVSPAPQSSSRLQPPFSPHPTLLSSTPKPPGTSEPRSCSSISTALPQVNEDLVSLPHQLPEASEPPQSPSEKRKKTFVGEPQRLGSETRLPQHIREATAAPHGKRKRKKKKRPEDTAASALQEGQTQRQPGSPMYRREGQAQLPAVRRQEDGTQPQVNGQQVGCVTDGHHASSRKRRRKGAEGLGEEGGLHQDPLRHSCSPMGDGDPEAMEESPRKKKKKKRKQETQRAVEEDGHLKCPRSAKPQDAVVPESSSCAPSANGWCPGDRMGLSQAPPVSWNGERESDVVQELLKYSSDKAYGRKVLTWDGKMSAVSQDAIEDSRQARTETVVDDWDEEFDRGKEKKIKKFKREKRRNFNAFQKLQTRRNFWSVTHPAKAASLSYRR
Method in brief: as §1

USP38 = target: T2, USP38 (UniProt Q8NB14)
T2 sequence (whole entry): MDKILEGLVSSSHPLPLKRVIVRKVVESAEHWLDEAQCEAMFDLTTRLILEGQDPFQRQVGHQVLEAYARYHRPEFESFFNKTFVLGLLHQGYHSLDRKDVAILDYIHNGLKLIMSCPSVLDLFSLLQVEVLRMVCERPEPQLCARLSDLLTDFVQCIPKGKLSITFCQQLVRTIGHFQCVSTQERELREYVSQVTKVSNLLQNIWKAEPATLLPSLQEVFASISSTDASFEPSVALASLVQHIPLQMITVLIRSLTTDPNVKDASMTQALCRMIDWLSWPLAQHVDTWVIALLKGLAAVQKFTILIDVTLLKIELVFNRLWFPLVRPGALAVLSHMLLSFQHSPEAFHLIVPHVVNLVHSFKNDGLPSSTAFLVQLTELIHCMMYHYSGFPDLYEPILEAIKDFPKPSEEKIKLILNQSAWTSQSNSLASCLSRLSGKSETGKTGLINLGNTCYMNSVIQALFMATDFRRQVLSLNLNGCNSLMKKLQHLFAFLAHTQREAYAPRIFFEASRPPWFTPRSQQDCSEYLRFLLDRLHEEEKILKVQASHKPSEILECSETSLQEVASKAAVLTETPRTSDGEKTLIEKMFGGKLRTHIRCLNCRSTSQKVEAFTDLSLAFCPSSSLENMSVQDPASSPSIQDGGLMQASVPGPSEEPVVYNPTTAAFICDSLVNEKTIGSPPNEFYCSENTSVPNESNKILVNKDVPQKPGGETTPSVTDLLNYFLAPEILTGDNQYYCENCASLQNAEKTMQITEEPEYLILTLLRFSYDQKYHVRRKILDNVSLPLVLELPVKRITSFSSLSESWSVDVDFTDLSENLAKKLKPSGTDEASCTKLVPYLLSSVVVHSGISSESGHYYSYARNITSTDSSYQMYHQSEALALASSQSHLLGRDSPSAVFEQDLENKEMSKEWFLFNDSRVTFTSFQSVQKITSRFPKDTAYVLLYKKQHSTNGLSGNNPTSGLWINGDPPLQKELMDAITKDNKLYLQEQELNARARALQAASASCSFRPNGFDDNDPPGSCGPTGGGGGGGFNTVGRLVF
Method in brief: as §1

USP39 = target: T3, USP39 (UniProt Q53GS9)
T3 sequence (whole entry): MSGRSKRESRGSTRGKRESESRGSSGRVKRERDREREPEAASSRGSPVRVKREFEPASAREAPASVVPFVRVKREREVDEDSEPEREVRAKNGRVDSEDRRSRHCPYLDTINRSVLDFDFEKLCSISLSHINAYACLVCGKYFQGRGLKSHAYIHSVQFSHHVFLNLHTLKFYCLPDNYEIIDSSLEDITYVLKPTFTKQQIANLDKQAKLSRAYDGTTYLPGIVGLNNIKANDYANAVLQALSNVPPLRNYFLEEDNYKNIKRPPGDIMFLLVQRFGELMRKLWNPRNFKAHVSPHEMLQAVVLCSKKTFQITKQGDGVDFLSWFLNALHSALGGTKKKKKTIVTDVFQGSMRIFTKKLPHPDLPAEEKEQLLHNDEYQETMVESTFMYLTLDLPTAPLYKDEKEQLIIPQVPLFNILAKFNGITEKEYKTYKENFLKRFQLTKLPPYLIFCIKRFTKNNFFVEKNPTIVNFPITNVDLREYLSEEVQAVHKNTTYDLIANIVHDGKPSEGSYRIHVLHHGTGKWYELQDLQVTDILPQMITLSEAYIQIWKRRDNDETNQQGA
Method in brief: as §1

USP4 = target: T4, USP4 (UniProt Q13107)
T4 sequence (whole entry): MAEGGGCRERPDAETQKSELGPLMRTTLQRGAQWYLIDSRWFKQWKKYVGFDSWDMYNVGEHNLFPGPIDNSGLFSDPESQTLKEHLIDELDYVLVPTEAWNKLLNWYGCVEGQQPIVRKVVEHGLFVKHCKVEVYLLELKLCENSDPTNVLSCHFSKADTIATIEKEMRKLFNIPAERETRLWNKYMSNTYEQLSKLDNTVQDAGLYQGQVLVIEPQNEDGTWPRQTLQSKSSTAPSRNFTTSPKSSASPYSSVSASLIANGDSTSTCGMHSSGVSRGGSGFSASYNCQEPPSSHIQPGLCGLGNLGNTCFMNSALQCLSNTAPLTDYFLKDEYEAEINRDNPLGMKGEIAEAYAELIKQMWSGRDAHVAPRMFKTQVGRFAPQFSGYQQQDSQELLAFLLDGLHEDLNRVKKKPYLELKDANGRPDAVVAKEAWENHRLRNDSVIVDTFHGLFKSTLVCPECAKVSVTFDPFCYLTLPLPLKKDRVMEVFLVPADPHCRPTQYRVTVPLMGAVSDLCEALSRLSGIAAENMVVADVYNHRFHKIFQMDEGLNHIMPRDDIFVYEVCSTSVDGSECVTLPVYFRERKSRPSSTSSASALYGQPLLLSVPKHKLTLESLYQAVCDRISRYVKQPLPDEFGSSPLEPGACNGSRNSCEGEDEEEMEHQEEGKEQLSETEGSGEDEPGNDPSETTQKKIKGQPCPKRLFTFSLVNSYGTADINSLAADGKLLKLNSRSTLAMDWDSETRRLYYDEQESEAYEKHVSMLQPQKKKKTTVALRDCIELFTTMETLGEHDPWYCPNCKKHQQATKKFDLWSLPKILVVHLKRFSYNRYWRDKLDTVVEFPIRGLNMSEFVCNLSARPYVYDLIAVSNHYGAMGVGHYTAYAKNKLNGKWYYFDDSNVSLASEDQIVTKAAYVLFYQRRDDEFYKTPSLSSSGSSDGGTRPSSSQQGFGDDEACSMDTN
Method in brief: as §1

Measured: log2 ratio of Biotin-Ahx-Ub-VS probe labelling

USP34, sequence (Q70CQ2 whole entry, the tested form may be a part): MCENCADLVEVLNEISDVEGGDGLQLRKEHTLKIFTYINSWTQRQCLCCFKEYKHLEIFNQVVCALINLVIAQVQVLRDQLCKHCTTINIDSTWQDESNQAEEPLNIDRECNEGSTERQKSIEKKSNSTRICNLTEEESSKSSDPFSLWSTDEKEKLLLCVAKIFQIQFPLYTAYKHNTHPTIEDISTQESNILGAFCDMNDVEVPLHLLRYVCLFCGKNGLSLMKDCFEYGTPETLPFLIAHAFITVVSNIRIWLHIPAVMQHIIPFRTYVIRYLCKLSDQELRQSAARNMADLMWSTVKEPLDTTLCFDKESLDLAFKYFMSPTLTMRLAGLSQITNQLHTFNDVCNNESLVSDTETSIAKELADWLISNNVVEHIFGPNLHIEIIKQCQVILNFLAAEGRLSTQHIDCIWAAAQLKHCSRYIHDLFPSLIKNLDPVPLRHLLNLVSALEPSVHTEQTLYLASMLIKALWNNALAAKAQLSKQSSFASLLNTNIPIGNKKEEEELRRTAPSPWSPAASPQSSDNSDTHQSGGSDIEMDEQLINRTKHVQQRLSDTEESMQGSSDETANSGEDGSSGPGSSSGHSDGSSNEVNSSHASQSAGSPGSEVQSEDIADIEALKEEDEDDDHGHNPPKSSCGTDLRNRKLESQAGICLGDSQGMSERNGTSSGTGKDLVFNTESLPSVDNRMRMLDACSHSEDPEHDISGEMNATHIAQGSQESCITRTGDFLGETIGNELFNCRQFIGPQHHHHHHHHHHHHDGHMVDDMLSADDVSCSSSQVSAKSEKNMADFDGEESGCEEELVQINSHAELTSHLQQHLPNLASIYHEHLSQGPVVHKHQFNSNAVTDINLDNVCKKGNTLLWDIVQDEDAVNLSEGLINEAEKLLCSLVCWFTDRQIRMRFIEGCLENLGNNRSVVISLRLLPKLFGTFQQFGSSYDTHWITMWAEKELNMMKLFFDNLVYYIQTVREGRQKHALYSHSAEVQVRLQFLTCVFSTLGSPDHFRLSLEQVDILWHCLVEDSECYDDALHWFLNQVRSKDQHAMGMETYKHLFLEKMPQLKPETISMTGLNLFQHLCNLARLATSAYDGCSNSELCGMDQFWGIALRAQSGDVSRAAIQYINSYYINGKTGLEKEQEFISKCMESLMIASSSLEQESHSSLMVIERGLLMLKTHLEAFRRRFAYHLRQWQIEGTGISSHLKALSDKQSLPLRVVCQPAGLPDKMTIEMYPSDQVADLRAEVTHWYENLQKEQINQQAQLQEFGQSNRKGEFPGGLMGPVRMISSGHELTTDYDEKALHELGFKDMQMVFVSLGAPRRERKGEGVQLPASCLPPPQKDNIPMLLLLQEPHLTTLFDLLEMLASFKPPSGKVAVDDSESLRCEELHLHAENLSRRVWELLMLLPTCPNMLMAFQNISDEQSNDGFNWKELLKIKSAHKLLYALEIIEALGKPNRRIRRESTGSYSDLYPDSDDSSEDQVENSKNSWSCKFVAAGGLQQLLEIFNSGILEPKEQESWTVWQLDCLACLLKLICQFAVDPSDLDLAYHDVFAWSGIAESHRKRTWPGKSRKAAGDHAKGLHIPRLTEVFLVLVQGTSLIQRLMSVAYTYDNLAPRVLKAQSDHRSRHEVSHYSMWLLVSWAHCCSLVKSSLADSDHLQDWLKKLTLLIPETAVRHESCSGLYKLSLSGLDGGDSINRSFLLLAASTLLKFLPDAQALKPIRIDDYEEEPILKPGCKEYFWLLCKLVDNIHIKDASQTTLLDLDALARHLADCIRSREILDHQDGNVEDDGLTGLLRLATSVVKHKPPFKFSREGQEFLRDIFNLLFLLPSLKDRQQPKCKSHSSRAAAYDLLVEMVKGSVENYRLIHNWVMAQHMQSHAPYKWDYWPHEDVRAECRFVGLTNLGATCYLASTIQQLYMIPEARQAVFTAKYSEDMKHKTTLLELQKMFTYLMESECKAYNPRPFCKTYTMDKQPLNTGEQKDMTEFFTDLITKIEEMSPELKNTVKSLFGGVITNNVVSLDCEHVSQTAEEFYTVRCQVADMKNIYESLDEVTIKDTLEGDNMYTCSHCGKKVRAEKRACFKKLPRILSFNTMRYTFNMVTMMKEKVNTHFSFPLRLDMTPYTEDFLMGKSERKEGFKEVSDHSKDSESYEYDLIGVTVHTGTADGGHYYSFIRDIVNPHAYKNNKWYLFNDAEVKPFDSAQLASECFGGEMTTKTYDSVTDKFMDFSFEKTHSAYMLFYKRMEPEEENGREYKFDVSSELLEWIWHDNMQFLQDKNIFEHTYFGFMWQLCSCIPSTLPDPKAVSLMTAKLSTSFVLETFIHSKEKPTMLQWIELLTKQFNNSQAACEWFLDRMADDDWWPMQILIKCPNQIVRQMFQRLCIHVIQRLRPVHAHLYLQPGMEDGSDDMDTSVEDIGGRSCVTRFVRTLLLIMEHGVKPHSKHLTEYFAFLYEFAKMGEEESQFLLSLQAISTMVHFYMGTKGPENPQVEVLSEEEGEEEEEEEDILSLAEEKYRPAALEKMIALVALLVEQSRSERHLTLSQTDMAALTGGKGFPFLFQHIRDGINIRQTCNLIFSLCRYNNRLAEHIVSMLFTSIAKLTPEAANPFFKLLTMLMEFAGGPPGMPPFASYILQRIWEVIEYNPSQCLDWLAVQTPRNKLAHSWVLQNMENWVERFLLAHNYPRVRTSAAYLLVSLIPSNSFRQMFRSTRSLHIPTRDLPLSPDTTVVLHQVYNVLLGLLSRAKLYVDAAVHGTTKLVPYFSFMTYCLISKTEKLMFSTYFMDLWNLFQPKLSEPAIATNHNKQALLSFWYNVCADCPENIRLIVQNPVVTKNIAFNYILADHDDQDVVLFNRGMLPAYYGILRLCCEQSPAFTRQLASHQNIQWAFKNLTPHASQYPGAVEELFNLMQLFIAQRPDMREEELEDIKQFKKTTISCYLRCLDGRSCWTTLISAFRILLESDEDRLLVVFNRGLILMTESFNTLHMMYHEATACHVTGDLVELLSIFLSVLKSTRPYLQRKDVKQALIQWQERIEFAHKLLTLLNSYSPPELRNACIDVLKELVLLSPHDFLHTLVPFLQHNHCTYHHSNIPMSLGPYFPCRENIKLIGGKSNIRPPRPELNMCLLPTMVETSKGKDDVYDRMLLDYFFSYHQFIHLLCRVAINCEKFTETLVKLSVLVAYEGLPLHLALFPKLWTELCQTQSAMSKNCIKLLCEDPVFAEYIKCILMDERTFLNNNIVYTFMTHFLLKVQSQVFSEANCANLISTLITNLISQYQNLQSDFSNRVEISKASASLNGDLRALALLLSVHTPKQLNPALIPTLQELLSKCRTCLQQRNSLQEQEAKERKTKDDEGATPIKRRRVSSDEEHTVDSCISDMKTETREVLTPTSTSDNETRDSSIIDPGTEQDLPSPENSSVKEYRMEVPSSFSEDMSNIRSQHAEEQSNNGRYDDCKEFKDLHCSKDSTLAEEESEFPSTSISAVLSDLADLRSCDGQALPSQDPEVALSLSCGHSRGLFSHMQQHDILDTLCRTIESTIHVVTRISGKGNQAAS

Cc1cc(C(=O)NC2CCN(C(=O)CCl)CC2)no1
inactive: USP34 -0.22 | USP36 -0.0502 | USP38 0.122 | USP39 0.0572 | USP4 -0.111

Reference: the supplement of paper PMC11732987, “Enantioselective OTUD7B fragment discovery through chemoproteomics screening and high-throughput optimisation” (Communications Chemistry, 2025)
